The values below come from ChEMBL document CHEMBL3988442, “University of Dundee, Small-Polar-MMV Screening Library” (2021).

The structures appear in SMILES notation. The campaign covered roughly 85,000 compounds. About 440 (0.52%) showed an effect of 50% or more. Shown is part of a subset that was picked to be rich in strong results.

The experiment is described as follows: In vitro enzyme assay to detect hydrolysis of chlorophenol red-beta-D-[…] directly proportional to the number of Toxoplasma stably expressing beta-galactosidase. The arrangement: scale not given: in the data most compounds retested in dose-response had high values. The format is functional, organism-based, Toxoplasma gondii.

Consider `CCOC(=O)NCCC(=O)N1CCCCCC1`, for which, where the note is “50 µM”, the “Percent Effect” value is 12.12%. In the case of `c1cnn(CCCNCCCn2cccn2)c1`, where the note is “50 µM”, the “Percent Effect” value is 0.4357%.

In the case of `O=C(NCc1cccnc1)c1ccc(C(F)(F)F)nc1`, the “Percent Effect” value (50 µM) is 2.561%. For the compound `OCCNCCNCc1ccc(-c2ccccc2)o1`, the “Percent Effect” value (50 µM) was 1.266%. In the case of `COCCCOc1cc(C)ccc1CN`, the “Percent Effect” value (50 µM) is given as -20.96%. As for `O=C(NCC1CCN(C2CC2)C1)c1ccccc1F` (stereo not given), the “Percent Effect” value (50 µM) was 13.84%.

Regarding `CCNCCCC1CCNCC1`, under “50 µM”, the “Percent Effect” value stood at 16.42%.

Turning to `Nc1nc2c(s1)Cc1ccccc1-2`, the “Percent Effect” value (50 µM) is recorded as -5.547%. As for `CCCn1ccnc1CNC(=O)c1ccc(F)c(O)c1`, where the note is “50 µM”, the “Percent Effect” value was determined as 10.15%. The same measure, in the same setting: then `Cc1ccccc1-c1nnn(CC(O)CC(F)(F)F)n1` (stereo not given), with -8.034%; and `NC1CCN(Cc2ccccc2)C1=O` (stereo not given), with 57.3%. As for `CC(=O)NCCCNCc1ccc(Cl)c2cccnc12`, for the setting “10 µM”, the “Percent Effect” value was -6.901%. Consider `NCC(O)c1cccc2ccccc12` (stereo not given), for which the “Percent Effect” value (50 µM) was 36.71%. Same read-out and setting: then `NCCCn1nc2ccccn2c1=O`, with 7.053%. For `O=C(Nc1ccncc1)N1CCN(CC2CC2)CC1`, the “Percent Effect” value (50 µM) was found to be 11.51%. For `CCc1noc(CC)c1CNC(=O)Nc1cccc([S+](C)[O-])c1` (stereo not given), the “Percent Effect” value (10 µM) came out at 5.882%. On to `COCC(C)(CCO)NCc1cccc(F)c1` (stereo not given), for which the “Percent Effect” value (50 µM) is listed as 2.377%.

For `OC1(CNCCc2csc(-c3ccncc3)n2)CCCNC1` (stereo not given), the “Percent Effect” value (10 µM) is reported as -15.25%. Consider `CCc1ccccc1OCC(=O)N1CCOCC1c1ncon1` (stereo not given), for which the “Percent Effect” value (10 µM) amounted to 7.498%. With `O=C(CCCNC(=O)C1CC1)Nc1cnn(-c2ccccc2Cl)c1`, where the note is “10 µM”, the “Percent Effect” value is on record as 12.28%.

In the case of `Cc1noc(CCCNC(=O)CNC(=O)c2cc3ccccc3[nH]2)n1`, under “10 µM”, the “Percent Effect” value is given as 4.234%. On to `O=C(c1ccc(COc2ccccc2Cl)o1)N1N=CCC1(O)C(F)(F)F` (stereo not given), for which the “Percent Effect” value (10 µM) stood at 45.92%. Regarding `CN(C)C(=O)c1cc(-c2ccncc2)[nH]n1`, where the note is “10 µM”, the “Percent Effect” value worked out at -7.126%. As to `COc1ccccc1CC1CCCN(C(=O)c2nccnc2N)C1` (stereo not given), the “Percent Effect” value (10 µM) is reported as -6.18%. On the same count and under the same terms, then `Cc1nc(N2CCN(C(=O)c3ccco3)CC2)c2c(n1)c(C)nn2C`, with 56.5%; and `CCCc1nc2c(c(C)c(C)n2Cc2ccncc2)c(N)c1CC`, with -0.599%. For `Cc1nc(-n2nc(-c3cccs3)cc2N)[nH]c(=O)c1C`, the “Percent Effect” value (10 µM) is listed as 4.893%.

For `CCNc1nc(-c2cccnc2)c(-c2ccnc(NS(C)(=O)=O)n2)s1`, the “Percent Effect” value (10 µM) was -26.67%. Turning to `Cc1cccc(N2Cc3nc(N4CCC(C)CC4)ncc3C2=O)c1`, the “Percent Effect” value (10 µM) is listed as 14.75%. Consider `COc1cc2cc(C(=O)N[C@@H](C)C(=O)O)n(C)c2c(OC)c1OC`, for which, for the setting “10 µM”, the “Percent Effect” value was -3.586%.

As to `CCCn1c(NCCc2ccccc2)nc2c(C)nn(C)c2c1=O`, where the note is “10 µM”, the “Percent Effect” value amounted to 74.28%. Consider `CC(O)CN1CCN(Cc2cccc(C(=O)N(C)C)c2)CC1` (stereo not given), for which the “Percent Effect” value (10 µM) was 5.816%. Take `CC(NC(=O)c1ccncc1F)C(C)(C)CN(C)C` (stereo not given): the “Percent Effect” value (50 µM) worked out at -0.7264%. For the compound `CC(C)CC(=O)N1CC[C@H]2N(C)CC[C@@]2(C(=O)Nc2cccnc2)CC1.O=C(O)C(F)(F)F.O=C(O)C(F)(F)F`, the “Percent Effect” value (10 µM) is given as 6.738%. Consider `COCC(C)NC(=O)CCn1cnc2sccc2c1=O` (stereo not given), for which the “Percent Effect” value (50 µM) stood at -6.543%. For the compound `C[C@@H]1CNC[C@H]1c1nc(-c2ccncc2)no1`, for the setting “50 µM”, the “Percent Effect” value turned out to be 1.432%. On the same count and under the same terms, to `CN1N=C(C(=O)NCCn2cccc2)CCC1=O` belongs 4.885%; to `O=C(NCCc1ccccc1F)C1CCNCC1`, -5.827%. Turning to `CCCn1c(N2CCCC(C)C2)nc2c(C)nn(C)c2c1=O` (stereo not given), where the note is “10 µM”, the “Percent Effect” value amounted to 58.79%.

On to `CCn1c(NCc2ccccn2)nc2c(C)nn(C)c2c1=O`, for which the “Percent Effect” value (10 µM) stood at 61.62%.

On to `CNCc1ccc(N(C)C)nc1`, for which, for the setting “50 µM”, the “Percent Effect” value is -20.16%.

Regarding `CCCc1ccc(C(=O)N2CCC(N)CC2)cc1`, the “Percent Effect” value (50 µM) was -1.427%. For `CN1CCCCC1CCC(=O)NCCCn1cccn1` (stereo not given), for the setting “50 µM”, the “Percent Effect” value was -6.664%.

For the compound `O=C(OCC(F)(F)F)c1cccnc1`, the “Percent Effect” value (50 µM) turned out to be -11.21%. As to `CCOC(=O)C1(Cc2ccccc2-c2ccccc2OC)CCNCC1.Cl`, under “10 µM”, the “Percent Effect” value is 44.64%. Regarding `CC(c1ccccc1)n1c(SCC(=O)O)nnc1-c1ccccc1Cl` (stereo not given), the “Percent Effect” value (10 µM) is -2.501%. Consider `COc1ccc(OC)c(N2C(=O)CCC2=O)c1`, for which the “Percent Effect” value (50 µM) is given as -4.608%.

Turning to `CC(NC(=O)c1ccc(Cl)cc1)c1nnc(SCC(N)=O)n1C` (stereo not given), the “Percent Effect” value (10 µM) is given as 10.17%.

Turning to `O=C1c2ccc(F)cc2C(=O)N1Cc1ccccn1`, the “Percent Effect” value (50 µM) is -3.473%. As for `CSc1ccc(CNC(=O)C(C)O)cc1` (stereo not given), under “50 µM”, the “Percent Effect” value is -1.798%.

Turning to `CCN1C[C@H]2CCN(C(=O)NC)CC[C@H]2S1(=O)=O`, where the note is “10 µM”, the “Percent Effect” value came out at 59.16%. As to `CC(C)CNc1cc(-c2c[nH]nc2C2CCN(C(=O)C3CC3)C2)ccn1` (stereo not given), the “Percent Effect” value (10 µM) amounted to 86.59%.

In the case of `CC(=O)Nc1ncc(S(=O)(=O)Nc2ccccc2)s1`, for the setting “10 µM”, the “Percent Effect” value is 62.69%. As for `CNc1ncc2c(n1)CN(c1cccc(OC)c1)C2=O`, the “Percent Effect” value (10 µM) came to 69.02%. As for `CCC(NC(=O)c1cc(N)[nH]n1)c1nc(C)c[nH]1` (stereo not given), the “Percent Effect” value (50 µM) is 4.795%. For `CCn1cc(-c2cc(C(F)(F)F)nc(NC3CCCC3)n2)c(C)n1`, the “Percent Effect” value (10 µM) is 70.55%. Consider `CCc1cc(NCc2cccnc2)n2nccc2n1`, for which the “Percent Effect” value (50 µM) was 3.949%. With `Cc1cc(C(=O)NCc2c(C)nn(C)c2C)nc(N2CCOCC2)n1`, the “Percent Effect” value (10 µM) is reported as 20.1%. As to `COCC(=O)NCc1nn(CCN2CCCC2)c(=O)c2ccccc12`, the “Percent Effect” value (10 µM) was found to be 94.96%. Take `CC(C)NC(=O)C1CN(C(=O)NCc2ccccc2)CC12CCOCC2` (stereo not given): the “Percent Effect” value (10 µM) is given as -9.471%.
